Shown are actives, neighbours in structure and some others; about 2.5% of the full set was active somewhere.
HDAC3 inh = human HDAC3 inhibition; O15379; recombinant HDAC3, fluorogenic peptide/trypsin coupled, fluorescence; inhibition, % at 8.3 µM; actives 0.15% (n = 320,000); AID 2718; in the data active = inhibition above about 26%, passing the limit was not always enough
G6PDH counter = counter-screen for G6PDH assay hits: L. mesenteroides G6PDH inhibition; actives 0.12% (n = 200,000); Purified L. mesenteroides G6PDH, diaphorase/resazurin coupled fluorescence, 45 min; inhibition, % at 5 µM; AID 1020; in the data active = inhibition above about 50%
UBC9 SUMO inh = blocks human SUMOylation mediated by UBC9. P63279. HTRF SUMOylation assay, SAE1/SAE2 + UBC9, in vitro. inhibition, % at 35 µM. actives 0.36% (n = 290,000). AID 2006; in the data active = inhibition above about 50%, passing the limit was not always enough
Target sequence (P63279 whole entry, looked up): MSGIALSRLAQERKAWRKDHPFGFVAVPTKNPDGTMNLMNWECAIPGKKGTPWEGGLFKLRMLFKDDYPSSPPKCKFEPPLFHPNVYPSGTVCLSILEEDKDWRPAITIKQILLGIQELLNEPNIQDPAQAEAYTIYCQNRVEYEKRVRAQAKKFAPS
p97 inhibitor = human p97 ATPase inhibition. P55072. recombinant p97 ATPase, Kinase-Glo ATP luminescence, 3 h. inhibition, % at 8 µM. actives 0.42% (n = 220,000). AID 1481; in the data active = inhibition above about 15%;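 note: 0% = DMSO vehicle and 100% = wells lacking enzyme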
PHOSPHO1 block = inhibitors of human PHOSPHO1 phosphatase; recombinant PHOSPHO1, absorbance phosphatase assay; inhibition, % at 13.3 µM; actives 1.1% (n = 290,000); AID 1565; in the data active = inhibition above about 60%
Target sequence (Q8TCT1 whole entry, looked up): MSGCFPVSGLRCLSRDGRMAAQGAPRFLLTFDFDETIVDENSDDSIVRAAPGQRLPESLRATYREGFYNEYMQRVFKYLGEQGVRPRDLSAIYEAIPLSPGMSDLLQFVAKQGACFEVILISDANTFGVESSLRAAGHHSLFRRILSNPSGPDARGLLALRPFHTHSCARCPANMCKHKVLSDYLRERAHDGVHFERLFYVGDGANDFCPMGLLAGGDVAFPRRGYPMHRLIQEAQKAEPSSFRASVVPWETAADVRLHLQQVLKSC
PfM18AAP inh-1 = blocks P. falciparum M18 aspartyl aminopeptidase | recombinant PfM18AAP, H-Glu-NHMec fluorogenic cleavage | inhibition, % at 7.35 µM | actives 1.2% (n = 290,000) | AID 1822;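 active = inhibition above the campaign mean inhibition over all tested compounds plus 3 SD, cut at about 28% in these data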;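 note: 0% = plate median of test compound wells and 100% = 2 mM ZnCl2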
PfM18AAP inh-2 = PfM18AAP inhibition, confirmation. shares compounds with PfM18AAP inh-1. actives 28% (n = 2,400). recombinant PfM18AAP, H-Glu-NHMec fluorogenic cleavage. inhibition, % at 7.35 µM. AID 2170;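 active = mean inhibition over replicate wells above the hit cutoff set for the earlier primary screen, cut at about 29% in these data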;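 note: 0% = median of test compound wells and 100% = 2 mM ZnCl2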
CTSL1 counter = counter-screen for PFM18AAP inhibitors: confirmation of human cathepsin L inhibitors. shares compounds with PfM18AAP inh-1. purified cathepsin L1, Z-Leu-Arg-MCA fluorescence. inhibition, % at 5.96 µM. 2,400 tested, under 10 active;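 active = average inhibition across replicates above the hit cutoff set in the earlier primary screen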;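 note: 0% = median of test compound wells and 100% = Z-Phe-Ala-diazomethylketone 1 µM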
Active calls of the source: *; ? = inconclusive; . = not tested or not shown.

SMILES	HDAC3 inh	G6PDH counter	UBC9 SUMO inh	p97 inhibitor	PHOSPHO1 block	PfM18AAP inh-1	PfM18AAP inh-2	CTSL1 counter
O=C(N/N=C/c1ccc[nH]1)c1cc2ccccc2cc1O	13	.	-7	.	9	39*	-45	7
CN1CCN(/C=N/c2sc3c(c2C#N)CCCCC3)CC1	7	0	2	1	18	5	.	.
O=C(Nc1cccc(Cl)c1)N(CCN1CCOCC1)Cc1ccccc1F	-1	5	-8	1	14	71*	-30	2
Cc1c(C(=O)O)cccc1N1C(=O)Nc2ccccc2N1O	-7	-2	16	-3	-1	21	.	.
COC(=O)C(NC(=O)c1cccnc1Cl)C(C)C (centres undefined)	0	.	-15	3	28	-1	.	.
Cc1cc(C)cc(C(=O)Nc2c3c(nn2C(C)(C)C)CS(=O)(=O)C3)c1	-2	.	1	.	34	-3	.	.
COc1ccc(-[n+]2c(C)cc(/C=C3\Sc4ccccc4N3C)cc2C)cc1	19	-1	-12	4	-11	45*	-25	1
O=c1c2cc3c(=O)n(-c4ccccc4O)c(=O)c3cc2c(=O)n1-c1ccccc1O	-11	3	25	2	-59	41*	-40	6
C/C(=N\Nc1ccc(Cl)c(C(=O)O)c1)c1cccc([N+](=O)[O-])c1	1	.	0	2	22	36*	-1	5
O=c1cc(-c2ccc(O)cc2)oc2c1ccc1ccccc12	-4	.	.	.	.	.	.	.
Cc1cc(C(=O)CSc2nc(N)cc(N)n2)c(C)n1-c1cccc(F)c1	-10	-1	4	1	0	34*	-37	-4
C(=N\Nc1ccc2nncn2n1)/c1ccco1	2	.	16	-3	33	34*	3	2
CCC(CC)c1nnc(NC(=O)Cc2cccs2)s1	-3	16	22	5	20	40*	-33	2
Cc1cc(C)c2nc(NNC(=O)c3ccc(S(=O)(=O)N4CCc5ccccc5C4)cc3)sc2c1	9	8	-26	-5	-6	36*	-45	3
CC1CCc2c(sc3ncn(CCO)c(=O)c23)C1 (centres undefined)	7	7	19	5	48	5	.	.
Cc1cc2c(cc1C)/C(=N/NC(=O)c1ccccn1)CCC2	11	.	21	4	32	-7	.	.
CC(Oc1ccccc1Cl)C(=O)N(Cc1cccs1)C1CCS(=O)(=O)C1 (centres undefined)	0	.	0	.	28	-12	.	.
O=C(O)CCCCCN1C(=O)C(O)=C(C(=O)/C=C/c2ccccc2)C1c1ccc2c(c1)OCO2 (centres undefined)	0	13	24	2	25	55*	-1	2
CCOC(=O)c1cc(N)cc([N+](=O)[O-])c1	0	-1	-5	5	-2	-6	.	.
OCCN1CCN(C(=S)c2ccc(Cl)cc2)CC1	7	-4	6	6	31	43*	8	5
COc1ccccc1N1CCN(S(=O)(=O)c2cc(-c3cc(C)no3)ccc2C(C)C)CC1	1	.	4	.	30	2	.	.
O=C(/C=C/c1cccs1)N1CCCCC1	-11	12	8	6	4	-3	.	.
O=S(=O)(Nc1cc(Sc2ncn[nH]2)c(O)c2ccccc12)c1ccccc1	.	54*	92*	29*	2	38*	-202	-3
c1ccc(OCCSc2nnc3sc4ccccc4n23)cc1	-4	2	5	-3	14	-7	.	.
COc1cccc(CN(C)C(=O)Cc2c[nH]c3ccccc23)c1	-3	.	14	.	18	5	.	.
SMILES	HDAC3 inh	G6PDH counter	UBC9 SUMO inh	p97 inhibitor	PHOSPHO1 block	PfM18AAP inh-1	PfM18AAP inh-2	CTSL1 counter
O=C(CSc1ncn[nH]1)Nc1ccccc1C(=O)O	-7	6	10	1	-6	44*	15	0
CC(C)n1cnc2c(=S)nc[nH]c21	6	.	18	5	-84	24	-46	5
CC(C)(C)C(=O)/C=C/Nc1ccccc1O	6	1	1	-3	7	42*	3	-1
O=c1cc(CN2CCOCC2)c2ccc(O)c(O)c2o1	-4	.	-15	.	18	36*	9	-4
COc1ccc(-n2c(O)c(/C=N/NS(=O)(=O)c3ccc(C)cc3)c3ccccc3c2=O)cc1OC	.	16	8	6	11	7	.	.
Cc1sc2nc(CSc3ncn[nH]3)[nH]c(=O)c2c1C	4	13	-16	2	4	72*	71*	-3
COc1ccc(NC(=O)COC(=O)CCc2ccc(S(=O)(=O)N3CCOCC3)cc2)c(OC)c1	3	.	.	.	.	.	.	.
Cc1nc2c(C)cccn2c1C(=O)N/N=C/c1ccccc1[N+](=O)[O-]	2	.	14	4	-10	40*	-41	-3
Oc1ccc(Nc2nc(-c3ccc4ccccc4c3)cs2)cc1	?	2	-10	2	24	25	.	.
Oc1ccc(NCc2ccccc2OCc2ccccc2)cc1	-3	5	26	10	-9	49*	-21	-2
COCCNc1nnc(SCC(=O)NNC(=O)c2ccc([N+](=O)[O-])cc2)s1	-3	.	.	.	.	.	.	.
CNC(=S)NNc1nc(N2CCOCC2)nc(N2CCOCC2)n1	-7	-5	-10	-8	10	41*	25	-3
CC(C)(C)OC(=O)C[C@H]1C/C=C\C[C@H](CC(=O)N(CCO)Cc2ccccc2)C(=O)N[C@@H](Cc2ccccc2)COC1=O	-2	.	.	.	.	.	.	.
CCN(CCCNC(=O)C1CCN(S(=O)(=O)c2c(C)[nH]c(=O)[nH]c2=O)CC1)c1cccc(C)c1	-3	7	10	-3	9	32*	-23	-2
N#CCC(=O)N/N=C/c1ccc(OCC(=O)Nc2ccc(F)cc2)cc1	8	12	6	5	-3	42*	-45	4
S=c1nccc(-c2ccc(Cl)cc2)[nH]1	-1	.	23	7	-93	1	.	.
Cc1nc2ncccn2c1-c1csc(Nc2ccc(O)cc2)n1	.	11	6	9	29	41*	43*	-2
Cc1ccc(S(=O)(=O)Nc2cc(Cl)c(O)c3ncccc23)cc1	-5	.	2	.	19	39*	18	-2
COCCn1c(C)c(C)c2c(NCCc3ccccc3)ncnc21	0	.	-12	.	33	9	.	.
NC(=O)C1CCN(C(=S)c2ccc(-c3ccc(Br)cc3)o2)CC1	12	5	11	3	-23	49*	-13	7
CC(C)(C)c1ccc(-c2noc(-c3ccc4c(c3)CCO4)n2)cc1	1	.	7	3	13	-2	.	.
CCOC(=O)NC1(Nc2ccc(C)cc2)Oc2ccccc2O1	3	17	14	11	-16	58*	60*	-3

Source: PubChem
